Experimental data reported in PubChem BioAssay AID720514 (Broad Institute, 2013).
Out of some 2,100 compounds screened, about 300 (14%) were called active. Another 2% or so got no clear call; they are omitted.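 Rule for the calls: active = every replicate test run called active, with the signal falling and half-maximal concentration within twice the top valid dose; inconclusive = the replicate test runs disagree in their calls; inactive = every test run inactive, including effects in the opposite direction.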 Not all results are given here. Entries with a potency or affinity are not part of this list.

experiment: reduced cellular PGC1a acetyl-lysine signal – cell-based, cherry-picked samples, dose response (AID 720514); conditions: U2OS PGC1a acetylation, AlphaLISA, overnight; series mostly up to 19.5 µM; activity change, negative = inhibition: at the top concentration;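 note: 0% = neutral control wells and -100% = positive control wells; actives lower the acetylation signal so they count as inhibitors of PGC1a acetylation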

Activity change, negative = inhibition, inactive:
CCN(CC)CCCn1c(=S)[nH]c2cc(Cl)ccc2c1=O 119%, N#Cc1ccc(C(=O)CSc2nnc(-c3ccc(C(F)(F)F)cn3)s2)cc1 45.1%, O=C(CSc1nc2ccccc2c(=O)n1CC1CCCO1)N1CCN(c2ccccc2)CC1 (stereo not drawn) 30.9%, Cn1cc(-c2ccc(C(=O)NCc3cccc(Cl)c3)c3occc23)cn1 72.5%, Cc1ccc2[nH]cc(C(=O)CN3CCN(c4ccccc4F)CC3)c2c1 58.1%, COc1ccc(NC(=O)N2CCN(c3ccc([N+](=O)[O-])cc3)CC2)cc1 85.4%, COc1ccc(C2C(C(=O)Nc3ccccc3)=C(C)Nc3nc(CCCO)nn32)cc1 (stereo not drawn) 69.2%, O=C(Nc1ccc(OCC(=O)N2CCC(Cc3ccccc3)CC2)cc1)c1ccco1 111%, CC1=CC(C)(C)N2C(=O)C3(SCC(=O)N3c3ccc(F)cc3)c3cc(C)cc1c32 (stereo not drawn) 65.8%, NC(=O)Cn1cc(C(=O)c2cccs2)c2ccccc21 101%, C[C@@H]1CN([C@@H](C)CO)C(=O)c2c(c3ccccc3n2C)-c2ccccc2CO[C@@H]1CN(C)C(=O)c1ccc(F)cc1 154% [at 21 µM], O=S(=O)(NCc1ccccc1Br)c1ccccc1Br 43.5%, COCCN(C)Cc1nc(C(c2ccccc2)c2ccccc2)no1 41.6%, Cc1cc(C(F)(F)F)n(-c2nc(C(=O)NNS(=O)(=O)c3ccccc3[N+](=O)[O-])cs2)n1 65.3%, O=C(NCCC1=CCCCC1)c1coc(=O)c(Br)c1 27.7%, O=C(NCc1cccnc1)c1ccc(NC(=O)c2cccc([N+](=O)[O-])c2)cc1 327%, COc1cc(/C=C2\SC(=O)NC2=O)ccc1Oc1ccc([N+](=O)[O-])cn1 54%, COc1ccc(CN2CCn3ncc(C(=O)Nc4ccccc4)c3C2=O)cc1 30.6%, COc1ccc(C#Cc2c(-c3ccccc3)n(-c3ccccc3)c3ccc(CO)cc23)cc1 101%, CC12CCC(C1)C(C)(C)C2NS(=O)(=O)c1ccc(F)cc1 (stereo not drawn) 96.9%, COc1ccc(NC(=O)c2sccc2SCc2cccc(C(F)(F)F)c2)cc1 93.2%, O=C(Cn1c(CN2CCCCC2)nc2ccccc2c1=O)Nc1ccccc1 59.2%, COc1ccc(Cn2nnnc2C(C(C)C)N(Cc2ccco2)Cc2cccs2)cc1 (stereo not drawn) 116%, COc1cccc(C(=O)/C=C/c2ccc(OCC#N)c(OC)c2)c1 44.8% [at 10 µM], COc1ccc(S(=O)(=O)N(C)CC(=O)Nc2cccc(C(C)=O)c2)cc1Cl 89.1%, COc1ccc(S(=O)(=O)NNC(=O)c2csc(-n3nc(C)cc3C(F)(F)F)n2)cc1 46.5% [at 10 µM], COc1ccc(Nc2nnc(-c3ccc(C(=O)NCCO)cc3)c3ccccc23)cc1 89.6%, Cn1ncc(Cl)c1C(=O)Nc1sc2c(c1C(N)=O)CCC2 44.2% [at 10 µM], N#Cc1cccc(C(c2nnnn2C2CCCC2)N2CCCCCC2)c1 (stereo not drawn) 81.4%, Cc1c(C(=O)N2CCN(c3ccccn3)CC2)sc2ncnc(N3CCN(c4ccccc4)CC3)c12 34.3%, COc1cc(NC(=O)c2cccs2)c(OC)cc1NC(=O)CCC(=O)Nc1ccc2ncccc2c1 202% [at 10 µM], Cc1ccc(CC(=O)N2CCN(c3ccc([N+](=O)[O-])cc3)CC2)cc1 228%, O=C(Nc1ccc(F)cc1F)N1CCCN(c2ccc([N+](=O)[O-])cn2)CC1 107%, CS(=O)(=O)N(CC(=O)N1CCN(c2ccccc2)CC1)c1cccc(Br)c1 51.7%, Cc1ccc(OCC(=O)NCCCNC(=O)c2cccnc2)cc1C 201% [at 10 µM], O=C(COc1ccc(Cl)cc1)NCCCNC(=O)c1cccnc1 238% [at 10 µM], Cc1cc2oc(=O)cc(CN3CCC(C)CC3)c2cc1C 50.6%, O=C(CN1CCC(n2nnc3ccccc32)CC1)NCc1cccs1 118%, C=CCNC(=O)c1ccc(CN2CCC(Cc3ccccc3)CC2)cc1 29.6%, Cc1cc(C(=O)NNS(=O)(=O)c2ccc(F)cc2)nn1C(C)(C)C 430% [at 10 µM], COc1cc(CN2[C@@H]3CNC[C@H]2C3c2ccc(-c3ccccc3)cc2)cc(OC)c1 (stereo partly drawn) 44.3%, CCOc1ccc(NC2c3ccccc3C(=O)N2Cc2ccc3c(c2)OCO3)cc1 (stereo not drawn) 38.7%, COc1ccc(CCCNC(=O)C2(C)Cc3c(-c4ccc5c(c4)OCO5)ccnc3O2)cc1 (stereo not drawn) 25%, O=C(c1ccccc1Nc1ccc(SC(F)F)cc1)N1CCCCCC1 61.7%, Cc1cccc(Nc2nnc(-c3ccc(C(=O)N4C[C@H]5C[C@H](C4)c4cccc(=O)n4C5)cc3)c3ccccc23)c1 64.7%, COC(=O)[C@H](Cc1ccccc1)N(C)S(=O)(=O)c1cccc(S(=O)(=O)N(C)[C@@H](Cc2ccccc2)C(=O)OC)c1 47.9%, Cc1csc(NC(=O)NC2(C(F)(F)F)Oc3ccccc3O2)n1 85.6% [at 10 µM], O=C(Nc1cccc(C(F)(F)F)c1)c1sc(Cl)nc1C(F)(F)F 62.9%, Cc1cccc(C)c1OC1(c2ccccc2)OC(=O)c2ccccc21 (stereo not drawn) 94.7%, O=C(CCn1nnc2ccccc21)Nc1nnc(Cc2ccccc2)s1 87.3%, O=S(=O)(NC12CC3CC(CC(C3)C1)C2)c1ccc(F)cc1 47.5%, O=C(CSc1nnc(Cn2cnc3ccccc32)o1)c1ccccc1 172%, CCOc1ccc(-c2nnn(CC#N)n2)cc1OC 186% [at 10 µM], Cc1cc(C)c2oc(C(=O)N(Cc3ccccc3)c3ccccn3)cc(=O)c2c1 44.6%, Cc1ccc(NC(=O)CN(C)S(=O)(=O)c2cccs2)c(Br)c1 48.4%, N#C/C(=C(/O)c1ccco1)c1nc2ccccc2[nH]1 286%, COc1ccc(-c2c(-c3cc(OC)cc(OC)c3)n(C)c3ccc(-c4cnc(N)nc4)cc23)cc1 119%, Cc1cc(S(=O)(=O)c2ccc([N+](=O)[O-])cn2)ccc1Br 105% [at 10 µM], O=C(NCCC1CCCCN1S(=O)(=O)c1cccs1)C(=O)Nc1ccc(F)cc1F (stereo not drawn) 81.8%, O=C(Cc1ccccn1)NCC[C@@H]1CC[C@H](NC(=O)Nc2ccc(C(F)(F)F)cc2)[C@H](CO)O1 -0.998%, O=C(Cc1ccccn1)NCC[C@H]1CC[C@H](NC(=O)Nc2ccc(C(F)(F)F)cc2)[C@H](CO)O1 12.7% [at 21 µM], CCOC(=O)C(Cc1ccc(NC(=O)/C(=C\c2ccccc2)NC(=O)c2ccccc2)cc1)N1C(=O)c2ccccc2C1=O (stereo not drawn) 39.8%, O=C(NCc1cccs1)C1Cc2c(-c3ccc(Cl)cc3)ccnc2O1 (stereo not drawn) 95.1%
